Results taken from the supplement of paper PMC12808144.
Structures can show the parent of a compound that is named as a salt. Unmarked numbers belong to inactive results.

test system: Mel-DCC-11-R; assay: cell viability relative to DMSO control (fraction of DMSO control); higher = less cytotoxic, active = 0.8 or less; conditions: 1 µM; 120 h; vemurafenib co-treatment 8 µM
Method in brief: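 For 120 h, duplicate wells of 384-well plates held 1 µM of each of 315 approved anti-cancer drugs (TargetMol), spotted acoustically before cells were added in 40 µl per well. Immortalized NHEM-hTERT melanocytes were seeded at 2500/well, and patient-derived Mel-DCC-11 plus its resistant subline Mel-DCC-11-R at 1500/well. The subline was run both without and with 8 µM of its selecting drug, and ATPlite 1step luminescence was read. Viability was normalised to vehicle-treated wells and averaged over the two replicates.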

Q: `CNC(=O)c1cc(Oc2ccc(NC(=O)Nc3ccc(Cl)c(C(F)(F)F)c3)cc2)ccn1.Cc1ccc(S(=O)(=O)O)cc1` [Sorafenib tosylate] was tested. Which cell viability did it give?
A: 1.1

Q: Which cell viability does the source give for `Cc1ccc(Nc2nccc(N(C)c3ccc4c(C)n(C)nc4c3)n2)cc1S(N)(=O)=O` [Pazopanib] here?
A: 1.13

Q: Which cell viability does the source give for `CC[C@]1(O)C[C@@H]2C[N@@](CCc3c([nH]c4ccccc34)[C@@](C(=O)OC)(c3cc4c(cc3OC)N(C)[C@H]3[C@@](O)(C(=O)OC)[C@H](OC(C)=O)[C@]5(CC)C=CCN6CC[C@]43[C@@H]65)C2)C1.O=S(=O)(O)O` [Vinblastine sulfate] here?
A: 0.252 (active)

Q: With `[Cl][Pt+2][Cl]` [Cisplatin] as the compound, how does the cell viability read?
A: 1.28

Q: With `CCNC(=O)[C@@H]1CCCN1C(=O)[C@H](CCCN=C(N)N)NC(=O)[C@H](CC(C)C)NC(=O)[C@@H](CC(C)C)NC(=O)[C@H](Cc1ccc(O)cc1)NC(=O)[C@H](CO)NC(=O)[C@H](Cc1c[nH]c2ccccc12)NC(=O)[C@H](Cc1cnc[nH]1)NC(=O)[C@@H]1CCC(=O)N1` [Leuprorelin Acetate] as the compound, how does the cell viability read?
A: 0.919

Q: With `O=C(CCBr)N1CCN(C(=O)CCBr)CC1` [Pipobroman] as the compound, how does the cell viability read?
A: 0.897

Q: Which cell viability does the source give for `NC(=O)NO` [Hydroxyurea] here?
A: 0.655 (active)

Q: `CC1(C)CCC(CN2CCN(c3ccc(C(=O)NS(=O)(=O)c4ccc(NCC5CCOCC5)c([N+](=O)[O-])c4)c(Oc4cnc5[nH]ccc5c4)c3)CC2)=C(c2ccc(Cl)cc2)C1` was tested. Which cell viability did it give?
A: 1.23

Q: `CN1CCN(c2ccc3nc(-c4c(N)c5c(F)cccc5[nH]c4=O)[nH]c3c2)CC1` [Dovitinib] was tested. Which cell viability did it give?
A: 1.08

Q: How did the cell viability turn out when `COC(=O)/C=C/C(=O)OC` [Dimethyl fumarate] was run?
A: 1.13

Q: How did the cell viability turn out when `CCOC(=O)c1ccc(C#Cc2ccc3c(c2)C(C)(C)CCS3)nc1` [Tazarotene] was run?
A: 1.23

Q: `O=c1[nH]c(=O)n([C@H]2C[C@H](O)[C@@H](CO)O2)cc1F` [Floxuridine] was tested. Which cell viability did it give?
A: 1.07

Q: For `CCCc1cc(C)[nH]c(=O)c1CNC(=O)c1cc(-c2ccnc(N3CCN(C)CC3)c2)cc2c1cnn2C(C)C`, which cell viability is on record?
A: 0.88

Q: How did the cell viability turn out when `CNC(=O)c1ccccc1Sc1ccc2c(/C=C/c3ccccn3)n[nH]c2c1` [Axitinib] was run?
A: 1.03

Q: `CCOC(N)=O` [Urethane] was tested. Which cell viability did it give?
A: 1

Q: For `C[C@@H]1O[C@@H](O[C@H]2[C@H](Oc3cc(O)c4c(c3)O[C@H](c3ccc(O)cc3)CC4=O)O[C@H](CO)[C@@H](O)[C@@H]2O)[C@H](O)[C@H](O)[C@H]1O` [Naringin], which cell viability is on record?
A: 1.19

Q: How did the cell viability turn out when `OC[C@H]1O[C@@H](n2cnc3c2NC=NC[C@H]3O)C[C@@H]1O` [Pentostatin] was run?
A: 1.2

Q: `C.CCN(CC)CCCC(C)Nc1ccnc2cc(Cl)ccc12.O=P(O)(O)O.O=P(O)(O)O` (stereo not given) [Chloroquine diphosphate] was tested. Which cell viability did it give?
A: 1.1

Q: How did the cell viability turn out when `C[C@]12CC[C@H](O)CC1=CC[C@@H]1[C@@H]2CC[C@]2(C)C(c3cccnc3)=CC[C@@H]12` [Abiraterone] was run?
A: 1.16

Q: For `CCS(=O)(=O)N1CC(CC#N)(n2cc(-c3ncnc4[nH]ccc34)cn2)C1` [Baricitinib], which cell viability is on record?
A: 1.22

Q: With `O=NN(CCCl)C(=O)NCCCl` [Carmustine] as the compound, how does the cell viability read?
A: 1.02

Q: For `CCCC(=O)O[C@]1(C(=O)CO)CC[C@H]2[C@@H]3CCC4=CC(=O)CC[C@]4(C)[C@H]3[C@@H](O)C[C@@]21C` [Hydrocortisone butyrate], which cell viability is on record?
A: 1.14

Q: For `Cl.N=C1CCCN1Cc1[nH]c(=O)[nH]c(=O)c1Cl.O=c1[nH]c(=O)n([C@H]2C[C@H](O)[C@@H](CO)O2)cc1C(F)(F)F.O=c1[nH]c(=O)n([C@H]2C[C@H](O)[C@@H](CO)O2)cc1C(F)(F)F`, which cell viability is on record?
A: 1.1

Q: With `CC(C)(C#N)c1cc(Cn2cncn2)cc(C(C)(C)C#N)c1` [Anastrozole] as the compound, how does the cell viability read?
A: 1.01

Q: With `COc1ccc2c(c1OC)C(=O)O[C@@H]2[C@H]1c2c(cc3c(c2OC)OCO3)CC[NH+]1C.[Cl-]` [Noscapine hydrochloride] as the compound, how does the cell viability read?
A: 1.13
